Cytotoxicity call data for 63 compounds are collected here from the antibiotic and cytotoxicity screens of Wong et al. (2023).

Structures are written as SMILES. The campaign covered roughly 39,000 compounds. About 1,500 (3.8%) were called active. Many of the other results were omitted from the sample, so actives are more common in it than they were.

This test concerns HSkMC (human skeletal muscle cells). As to the kind of experiment: cytotoxicity call (relative viability < 0.9). As to conditions: 10 µM.
Turning to `C[C@@H]1CN([C@H](C)CO)C(=O)Cc2cc(NC(=O)Nc3ccc(C(F)(F)F)cc3)ccc2O[C@@H]1CN(C)Cc1ccncc1`, the cytotoxicity call is “inactive”. Then `C[C@H]1CN([C@@H](C)CO)C(=O)c2cccc(NC(=O)CCCCCC(=O)Nc3ccccc3N)c2O[C@@H]1CN(C)C(=O)Nc1ccccc1`, with “inactive”; and `COCC(=O)N1C[C@H](C)[C@H](OC)CN(C)C(=O)c2cc(NC(=O)c3cc(C)on3)ccc2OC[C@@H]1C`, with “inactive”. Under `CO[C@@H]1CN(C)C(=O)c2cc(NC(=O)Nc3ccccc3)ccc2OC[C@@H](C)N(C(=O)CN(C)C)C[C@@H]1C` stands “inactive”; under `CS(=O)(=O)N1CC(=O)Nc2ccccc21`, “inactive”. Then `O=C(C[C@H]1C=C[C@@H](NC(=O)Nc2cc(F)ccc2F)[C@@H](CO)O1)NCCCN1CCOCC1`, with “inactive”. `CO[C@@H]1CN(C)C(=O)c2ccc(NC(=O)C3CC3)cc2OC[C@@H](C)N(C(=O)Cc2ccccn2)C[C@@H]1C`: the cytotoxicity call was “inactive”.

For `CN(c1ncccc1CNc1nc(Nc2ccc3c(c2)CC(=O)N3)ncc1C(F)(F)F)S(C)(=O)=O`, the cytotoxicity call is “active”.

For `O=C(N[C@@H]1CC=CC[C@H](CC(=O)N(CCO)Cc2ccccc2)C(=O)NC[C@H](c2ccccc2)OC1=O)OCC1c2ccccc2-c2ccccc21`, the cytotoxicity call was “inactive”. Under `C[C@H](CO)N1C[C@H](C)[C@H](CN(C)Cc2ccc(C(=O)Nc3ccccc3N)cc2)OCc2cn(nn2)CCCC1=O` stands “inactive”. Under `C[C@H]1CN([C@@H](C)CO)C(=O)c2cccc(NC(=O)Nc3ccc(C(F)(F)F)cc3)c2O[C@@H]1CN(C)Cc1ccc2c(c1)OCO2` stands “active”; under `C[C@@H]1CCCCO[C@@H](CN(C)C(=O)C2CCCCC2)[C@@H](C)CN([C@H](C)CO)C(=O)c2cc(NS(=O)(=O)c3ccc(Cl)cc3)ccc2O1`, “active”.

Regarding `C[C@@H]1CCCCO[C@H](CN(C)Cc2ccc(C(F)(F)F)cc2)[C@@H](C)CN([C@@H](C)CO)C(=O)c2cc(NC(=O)Nc3ccc4c(c3)OCO4)ccc2O1`, the cytotoxicity call was “active”. Under `Cc1noc(C)c1NC(=O)Nc1ccc2c(c1)CC(=O)N([C@H](C)CO)C[C@@H](C)[C@@H](CN(C)S(=O)(=O)c1cn(C)cn1)O2` stands “inactive”; under `COc1ccc(CN(C)C[C@H]2OCCCC[C@H](C)Oc3ccc(NS(=O)(=O)c4ccc(OC)cc4)cc3C(=O)N([C@@H](C)CO)C[C@@H]2C)cc1`, “inactive”; under `CN(C)CC(=O)N1[C@@H]2Cn3c(cccc3=O)[C@H]1[C@@H](C(=O)NCc1ccccc1)[C@@H]2CO`, “inactive”. Then `C[C@@H]1CN([C@H](C)CO)C(=O)c2cc(NC(=O)CCCCCC(=O)Nc3ccccc3N)ccc2O[C@@H]1CN(C)C(=O)Nc1ccccc1`, with “inactive”; and `C[C@@H]1CC=CC[C@H](c2ccc3c(c2)OCO3)NC(=O)[C@@H](Cc2ccccc2)N(C)C(=O)c2ccccc2O1`, with “inactive”. Then `CCN1C(=O)[C@H]2[C@@H](O)CS[C@H]2C1=O`, with “inactive”; and `Cc1cc(O)c(C(C)C)cc1Cl`, with “inactive”; and `C[C@@H]1CCCCO[C@@H](CN(C)S(=O)(=O)c2cn(C)cn2)[C@@H](C)CN([C@@H](C)CO)C(=O)c2cc(NC(=O)Nc3ccc(C(F)(F)F)cc3)ccc2O1`, with “inactive”.

Regarding `COc1cnc(SC)n(C)c1=O`, the cytotoxicity call is “inactive”.

`C[C@@H]1CN([C@@H](C)CO)C(=O)c2cc(NC(=O)Nc3cccc4ccccc34)ccc2O[C@H]1CN(C)C(=O)Nc1cccc2ccccc12`: the cytotoxicity call is “inactive”. For `CC(C)(C)OC(=O)N[C@H]1CCCCC/C=C\[C@@H]2C[C@@]2(C(=O)NS(=O)(=O)C2CC2)NC(=O)[C@@H]2C[C@@H](OC(=O)N3Cc4cccc(F)c4C3)CN2C1=O`, the cytotoxicity call was “inactive”. Under `O=C1O[C@@H](c2ccccc2)[C@@H](c2ccccc2)N2[C@@H](c3ccccc3OCCO)[C@]3(C(=O)Nc4ccc(C#CC5=CCCCC5)cc43)[C@@H](C(=O)O)[C@H]12` stands “inactive”. On to `COc1ccc(CN(C)C[C@H]2Oc3ccc(NC(=O)Nc4ccc(C(F)(F)F)cc4)cc3C(=O)N([C@@H](C)CO)C[C@@H]2C)cc1`, for which the cytotoxicity call was “active”. Turning to `Nc1ccc(Nc2ccccc2)cc1`, the cytotoxicity call was “inactive”.

For `COc1ccccc1S(=O)(=O)N[C@@H]1CC[C@H](CCNC(=O)C2CC2)O[C@H]1CO`, the cytotoxicity call was “inactive”. Then `COc1cccc(S(=O)(=O)Nc2ccc3c(c2)[C@H]2C[C@@H](CC(=O)NCCc4ccccc4)O[C@@H](CO)[C@H]2O3)c1`, with “inactive”; and `COc1ccc(NC(=O)Nc2ccc3c(c2)C(=O)N([C@@H](C)CO)C[C@H](C)[C@H](CN(C)Cc2ccncc2)OCCCC[C@@H](C)O3)cc1`, with “inactive”. Then `COc1ccc(NC(=O)N(C)C[C@@H]2Oc3ccc(NC(=O)Nc4ccc(C(F)(F)F)cc4)cc3CC(=O)N([C@@H](C)CO)C[C@@H]2C)cc1`, with “inactive”. Then `CC(C)CC#Cc1ccc2c(c1)O[C@H](CN(C)S(=O)(=O)c1cccc(F)c1)[C@H](C)CN([C@@H](C)CO)S2(=O)=O`, with “inactive”; and `C[C@@H]1CN([C@H](C)CO)C(=O)c2cccc(NC(=O)Nc3cccc4ccccc34)c2O[C@@H]1CN(C)S(=O)(=O)c1ccc(F)cc1`, with “inactive”.

For `C[C@@H]1CN([C@H](C)CO)C(=O)Cc2cc(NC(=O)Cc3ccccc3)ccc2O[C@@H]1CN(C)Cc1ccc(Cl)c(Cl)c1`, the cytotoxicity call was “active”. Then `O=C(C1=C[C@H](c2ccc(C(F)(F)F)cc2)C[C@H](OCc2ccc(CO)cc2)O1)N1CCN(Cc2ccc3c(c2)OCO3)CC1`, with “inactive”. Then `C[C@H]1CN([C@@H](C)CO)C(=O)c2cc(NC(=O)Cn3cnnn3)ccc2O[C@H]1CN(C)C(=O)Nc1ccc(C(F)(F)F)cc1`, with “inactive”; and `C=CCC[C@@H](Cc1ccc(F)cc1)C(=O)OC[C@@H](Cc1c[nH]c2ccccc12)NC(=O)[C@H](CC=C)CC(=O)N(CCO)Cc1ccccc1`, with “active”; and `COc1ccc([Si](C)(C)[C@@H]2[C@@H](CCn3cc([C@H](O)c4ccccc4)nn3)O[C@]3(C(=O)N(c4ccccc4)c4ccccc43)[C@H]2C)cc1`, with “inactive”. Then `COc1ccc(S(=O)(=O)N(C)C[C@H]2Oc3ccc(NS(=O)(=O)c4cccs4)cc3CC(=O)N([C@H](C)CO)C[C@@H]2C)cc1`, with “inactive”. For the compound `C=CC(=O)NCCCCNC(=O)C=C`, the cytotoxicity call was “inactive”. Then `COc1ccc(S(=O)(=O)N[C@H]2C=C[C@H](CC(=O)N3CCC(Cc4ccccc4)CC3)O[C@@H]2CO)cc1`, with “inactive”. Then `Cc1noc(C)c1NC(=O)Nc1ccc2c(c1)C(=O)N([C@@H](C)CO)C[C@@H](C)[C@H](CN(C)C(=O)Nc1cccc3ccccc13)OCCCC[C@H](C)O2`, with “inactive”. Under `CCC(=O)Oc1ccc2c(c1)CCC1C2CCC2(C)C1CC(OC(=O)CC)C2OC(=O)CC` (stereo not drawn) stands “inactive”; under `Cc1ccc(S(=O)(=O)Nc2ccc3c(c2)CC(=O)N([C@@H](C)CO)C[C@H](C)[C@H](CN(C)Cc2ccc(-c4ccccc4)cc2)O3)cc1`, “active”; under `C[C@@H]1CN([C@H](C)CO)C(=O)c2cc(NC(=O)Nc3ccccc3)ccc2O[C@H]1CN(C)Cc1ccc(Cl)c(Cl)c1`, “inactive”.

In the case of `C[C@@H]1CCCCO[C@@H](CN(C)Cc2ccc3c(c2)OCO3)[C@@H](C)CN([C@@H](C)CO)C(=O)c2cc(NC(=O)Nc3cccc4ccccc34)ccc2O1`, the cytotoxicity call is “inactive”.

Regarding `C[C@H]1CCCCO[C@@H](CN(C)S(=O)(=O)c2cn(C)cn2)[C@@H](C)CN([C@@H](C)CO)C(=O)c2cc(NC(=O)Nc3ccc(C(F)(F)F)cc3)ccc2O1`, the cytotoxicity call is “active”.

As to `C[C@@H]1CCCCO[C@@H](CN(C)CC2CCCCC2)[C@@H](C)CN([C@@H](C)CO)C(=O)c2cc(NC(=O)Nc3cccc4ccccc34)ccc2O1`, the cytotoxicity call is “active”. Then `COc1ccc(CN(C)C[C@H]2OCCCC[C@@H](C)Oc3ccc(NC(=O)Nc4cccc5ccccc45)cc3C(=O)N([C@@H](C)CO)C[C@H]2C)cc1`, with “active”; and `C[C@@H]1CN([C@H](C)CO)C(=O)c2cccc(NC(=O)Nc3ccc(C(F)(F)F)cc3)c2O[C@H]1CN(C)Cc1ccc(Oc2ccccc2)cc1`, with “active”. As to `C[C@@H]1CN([C@H](C)CO)C(=O)c2cc(NC(=O)Cc3cn(C)c4ccccc34)ccc2O[C@@H]1CN(C)Cc1ccc(Cl)c(Cl)c1`, the cytotoxicity call was “active”. Under `COc1ccc(CN(C)C[C@@H]2Oc3c(NC(=O)Nc4ccc(C(F)(F)F)cc4)cccc3C(=O)N([C@H](C)CO)C[C@H]2C)cc1` stands “active”. Then `Cc1ccc(S(=O)(=O)Nc2ccc3c(c2)C(=O)N([C@@H](C)CO)C[C@H](C)[C@@H](CN(C)Cc2ccc(C(F)(F)F)cc2)O3)cc1`, with “inactive”. Under `COc1ccc(N(C(=O)CSc2ncccn2)[C@@H](C(=O)NCCc2ccccc2)c2cccs2)cc1Cl` stands “inactive”; under `Cn1c(=O)[nH]c(=O)c2c1nc(N1CCN(CCO)CC1)n2CC(=O)c1ccccc1`, “inactive”; under `C[C@@H]1CCCCO[C@H](CN(C)C(=O)Nc2ccc3c(c2)OCO3)[C@H](C)CN([C@H](C)CO)C(=O)c2cc(NC(=O)c3ccncc3)ccc2O1`, “inactive”.

`C[C@@H]1CCCCO[C@H](CN(C)CC2CCCCC2)[C@H](C)CN([C@@H](C)CO)C(=O)c2cc(NC(=O)Nc3cccc4ccccc34)ccc2O1`: the cytotoxicity call is “active”. Under `Cc1noc(C)c1S(=O)(=O)N(C)C[C@H]1Oc2ccc(NS(C)(=O)=O)cc2CC(=O)N([C@@H](C)CO)C[C@H]1C` stands “inactive”; under `Cc1c(N)nc([C@H](CC(N)=O)NC[C@H](N)C(N)=O)nc1C(=O)N[C@H](C(=O)N[C@H](C)[C@@H](O)[C@H](C)C(=O)N[C@H](C(=O)NCCc1nc(-c2nc(C(=O)NCCCNCCCCN)cs2)cs1)[C@@H](C)O)[C@@H](O[C@@H]1O[C@@H](CO)[C@@H](O)[C@H](O)[C@@H]1O[C@@H]1O[C@H](CO)[C@@H](O)[C@H](OC(N)=O)[C@@H]1O)c1c[nH]cn1`, “active”. Under `COc1cc(C=CC(=O)N2CCCCCCC2)cc(OC)c1OC` stands “inactive”; under `C[C@@H]1CCCCO[C@H](CN(C)C(=O)Nc2cccc3ccccc23)[C@@H](C)CN([C@@H](C)CO)C(=O)c2cc(NC(=O)c3ccncc3)ccc2O1`, “active”; under `O=C(O)C[C@@H](O)C(=O)O`, “inactive”. Under `CC(C)NC(=O)Nc1ccc2c(c1)C(=O)N([C@@H](C)CO)C[C@@H](C)[C@@H](CN(C)S(=O)(=O)c1cn(C)cn1)OCCCC[C@H](C)O2` stands “inactive”.
